# Laboratory results taken from PubChem BioAssay AID1671190 (National Center for Advancing Translational Sciences (NCATS), 2021).
# About 6,100 (1.1%) of roughly 580,000 compounds were called active. Another 15% or so got no clear call; they are omitted. Only a selection was taken, and actives are over-represented in it overall. A number with no mark means an inactive call. Calls follow the shape of the dose curve; as a rule, active = well fitted inhibition curve with a large enough effect; inconclusive = small, poorly fitted or top-dose-only effect, or another doubt; inactive = no such curve, though single readings can be large or run the other way.
# Target: Polyunsaturated fatty acid lipoxygenase ALOX12 (Homo sapiens) (UniProt P18054)
# Sequence (P18054 whole entry, looked up): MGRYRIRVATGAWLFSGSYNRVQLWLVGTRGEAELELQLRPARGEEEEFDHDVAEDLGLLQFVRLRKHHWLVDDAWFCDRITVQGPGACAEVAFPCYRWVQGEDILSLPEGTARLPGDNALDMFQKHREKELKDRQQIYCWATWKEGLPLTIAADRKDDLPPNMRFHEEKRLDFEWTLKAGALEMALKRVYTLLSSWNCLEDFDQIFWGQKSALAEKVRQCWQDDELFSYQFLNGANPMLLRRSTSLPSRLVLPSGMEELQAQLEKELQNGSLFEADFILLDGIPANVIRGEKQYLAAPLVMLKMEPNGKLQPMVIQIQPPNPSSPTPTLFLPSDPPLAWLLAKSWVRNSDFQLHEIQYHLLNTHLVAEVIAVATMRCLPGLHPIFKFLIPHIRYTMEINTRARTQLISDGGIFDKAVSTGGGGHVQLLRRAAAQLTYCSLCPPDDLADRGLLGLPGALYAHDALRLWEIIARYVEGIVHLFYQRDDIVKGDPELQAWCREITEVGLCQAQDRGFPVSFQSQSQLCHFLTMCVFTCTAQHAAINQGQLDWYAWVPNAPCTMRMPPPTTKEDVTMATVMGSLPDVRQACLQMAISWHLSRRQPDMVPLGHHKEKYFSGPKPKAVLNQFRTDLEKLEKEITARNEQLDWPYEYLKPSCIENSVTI
# Experiment: Primary qHTS assay for inhibitors of human arachidonate 12S-lipoxygenase (ALOX12): Round 2
# Details: purified 12hLO, xylenol orange hydroperoxide absorbance; series mostly up to 108 µM; activity change, negative = inhibition: at the top concentration
# Text: Assay Provider: Theodore R. Holman Ph.D. University of California, Santa Cruz, California Human lipoxygenase 12hLO is a member of the closely related lipoxygenase family of enzymes which catalyze the site-specific oxidation of arachidonic acid to various hormone precursor molecules and as such is a candidate for drug development in a variety of disease areas, such as cancer and inflammation. Inhibition of 12hLO activity was screened by utilizing arachidonic acid as a substrate. The extent of hydroperoxide product formation was measured by a secondary chromogenic reaction in which xylenol orange (XO, Sigma-Aldrich, cat. number 39,818-7) reacts with the ferric ions produced from the reaction between the hydroperoxide and ferrous ions. The Fe (III)-XO complex is characterized with red-shifted absorbance at 560 nm. A purified preparation of human 12hLO was supplied by Dr. Holman laboratory, University of California, Santa Cruz.
# PROTOCOL TABLE SEQUENCE No. (e.g., 1, 2, 3, etc.); […] (e.g., Cells, Incubation, Reagent, etc.); VALUE; DESCRIPTION 1; Enzyme; 3 uL; 150 nM 12hLO enzyme solution dispensed in 1536-well Greiner black, clear bottom plates. 2; Compound; 23 nL; compounds and controls were added. 3; Incubate; 15 min; room temperature. 4; Substrate; 1 uL; 40 uM arachidonic acid (final concentration). 5; Incubate; 30 min; room temperature. 6; Reagent; 4 uL; Fe-XO solution was added to each well. 7; Incubation; 30 min; room temperature 8; Detector; absorbance; Read 1 at 405 nm absorbance using ViewLux (Perkin-Elmer) CCD imager. 9; Detector; absorbance; Read 2 at 573 nm absorbance using ViewLux (Perkin-Elmer) CCD imager. NOTES (numbers refer to sequence above) 1; 150 nM 12hLO (final concentration) in buffer solution (25 mM Hepes, 0.01% Triton X-100, pH 7.0) was dispensed in columns 1, 2, 5-48. Column 1 is neutral (100% activity). Buffer only was dispensed in columns 3 and 4 as no enzyme negative controls. The plates were covered with metal lids with gas-exchange holes. 2; Compounds were pin transferred via a Kalypsys Pin Tool (Wako USA) in column 5-48. Control compound was transferred in column 2, titration of nordihydroguaiaretic acid (NDGA, Sigma-Aldrich, N5023) with top concentration of 20 mM in DMSO then 1:3 dilution in duplicate. Dilution factor of 23 nL into 4 uL final assay volume. 3; Covered assay plates were incubated for 15 min at room temperature. 4; Substrate was added to start the reaction; 40 uM arachidonic acid (Sigma-Aldrich, St. Louis, MO) was dispensed throughout the plate. 6; Chromogenic detection reagent solution (divalent iron/xylenol orange, Fe-XO) was added to each well: 200 uM xylenol orange, 300 uM ferrous ammonium sulfate prepared freshly in 50 mM sulfuric acid. 8, 9; Two absorbance readouts were obtained at 405 nm and at 573 nm using a ViewLux high-throughput CCD plate imager (Perkin-Elmer). The 573 to 405 (Read 2 / Read 1) absorbance ratio was used to compute reaction progress.
# % is scaled to controls: 0 for no effect and ±100 for the full control effect; potency is read from the fitted curve at half-maximal effect.
SMILES,"activity change, negative = inhibition",Potency
Cc1ccccc1CN(C)C(C)c1nc(-c2cccs2)no1 (stereo unspecified),11%,–
CC(=O)N1CCC(C(=O)N(C)CC(=O)Nc2ccccc2C(F)(F)F)CC1,-4.93%,–
Cc1oc(-c2ccccc2)nc1CC(=O)N(C)CC(=O)Nc1cccc2ccccc12,-14.7%,–
COc1cccc(/C=C2\Oc3cc(OS(=O)(=O)c4ccc(C)cc4)ccc3C2=O)c1OC,1.7%,–
O=C(Cn1nc(C(=O)O)c2ccccc2c1=O)Nc1cc(F)ccc1F,-13.9%,–
Cc1ccccc1NC(=O)C(C#N)=C1CCCCC1,-8.66%,–
CCN(CC)S(=O)(=O)c1ccc(N2CCOCC2)c(NC(=O)CC2CCCC2)c1,27.8%,–
COc1ccc(C(=O)NCc2ccc(C)cc2)cc1S(=O)(=O)N1CCCC1,30.3%,–
CCOc1cc2[nH]c(=S)n(Cc3ccc(C(=O)N4CCN(C)CC4)cc3)c(=O)c2cc1OCC,2.11%,–
COC(=O)C[C@@H]1C=C[C@@H](NS(=O)(=O)c2cccc(OC)c2)[C@@H](CO)O1,-25.2%,–
N#Cc1ccc(-c2cccs2)nc1SCc1ccc(Br)cc1,-27.6%,–
O=[N+]([O-])/C=C/c1ccc(-c2ccccc2)o1,–,22.4 µM (active)
CCN1CN(Cc2ccccc2)CNC1=S,-19.3%,–
C=CCc1ccc(OCC(O)CN2CCN(Cc3ccccc3)CC2)c(OC)c1 (stereo unspecified),-23.6%,–
COCCn1c(SCc2cccc(Br)c2)nnc1-c1ccccc1,0.725%,–
CCN1C(=O)N/C(=C/c2cn(CC(=O)Nc3ccc(F)cc3)c3ccccc23)C1=O,-78.9%,–
CN(C)C(=O)c1cccnc1OC1CCN(C(=O)Nc2cc(F)cc(F)c2)C1 (stereo unspecified),-0.265%,–
CCn1nc(C)c(CNC(=O)Nc2cc(Cl)ccc2OC)c1C,23.7%,–
O=C(OCc1nc2ccccc2o1)c1ccc2ccccc2c1,9.47%,–
CCOc1cccc(/C=N/N2C(=O)CSC2=S)c1O,–,31.6 µM (active)
CCOc1ccc(C(=O)Nc2ncc(C)s2)cc1OC,-2.76%,–
COc1ccc(C(=O)N/N=C2\CCS(=O)(=O)c3ccc(F)cc32)cc1OC,11.9%,–
c1ccc(CN2CCc3c(sc4c3c(N3CCOCC3)nc3nnnn34)C2)cc1,-7.17%,–
CC(C)c1ccc(/C=N/NC(=O)c2cc(C3CC3)nc3ccccc23)cc1,-1.68%,–
Cc1ccc(S(=O)(=O)n2nc(-c3ccc(Cl)cc3)nc2NCc2ccccc2)cc1,-17.2%,–
Cc1ccc(-n2ncc3c(NNC(=O)C4CCCCC4)ncnc32)cc1,-0.144%,–

SMILES,"activity change, negative = inhibition",Potency
COc1ccccc1C(=O)OCc1ccc(F)cc1,1.27%,–
CC(C)CNC(=S)NNC(=O)c1nn(C)cc1Cl,-17.6%,–
Cc1ccc(NC(NC(=O)c2cccc(C)c2)C(Cl)(Cl)Cl)cc1 (stereo unspecified),9.95%,–
COc1cc(/C=C/C2=CC(C)(C)NC(=S)N2)cc(OC)c1OC,–,44.7 µM (active)
COCc1[nH][nH]c(=O)c1C=Nc1ccc(F)cc1F,–,12.6 µM (active)
c1ccc(CNc2ncncc2-c2cccnc2)cc1,–,39.8 µM (active)
CC(=O)c1ccccc1NCC(=O)NCC(F)(F)F,-15.2%,–
COc1ccc(C(=O)NCc2nnc3cc(-c4nc(C)no4)ccn23)cc1,-6.57%,–
COc1ccc(-c2cc(NC=O)c3ncc(-c4ccccc4)n3c2)cc1OC,-5.7%,–
C/C(=N\NC(=S)NC1CCCCC1)c1ccc(C)o1,–,5.01 µM (active)
Cc1cccc(CN2CCC3(Cc4ccccc4CNC3=O)C2)c1 (stereo unspecified),3.12% [at 6.33 µM],–
COc1cc(C2C(C(=O)c3ccco3)=C(O)C(=O)N2c2cc(C)on2)ccc1OCc1ccccc1 (stereo unspecified),-24.9%,–
CN(C)C[C@@H]1CN(Cc2ccccn2)C[C@H]1NC(=O)c1cc(F)ccc1Cl,113%,–
COc1ccc(-c2nn(-c3ccccc3)cc2C(=O)NCC(C(C)C)N2CCOCC2)cc1 (stereo unspecified),0%,–
Cc1ccc(N2NC(=O)/C(=C/C=C/c3ccco3)C2=O)cc1C,–,39.8 µM (active)
CC(C)(C)NC(=O)C(=O)NN=C1CCCCCCC1,244%,–
CC(CNC(=O)c1cc2ccccc2s1)N1CCCC1 (stereo unspecified),-16.1%,–
CCCCNC(=S)N/N=C1\CCCCc2ccccc21,–,31.6 µM (active)
COCCCNC(=O)CN(C)C(=O)c1cccc(C(F)(F)F)c1,5.64%,–
COC(=O)Nc1ccc(S(=O)(=O)Nc2cc(OC)nc(OC)n2)cc1,-27.3%,–
CCOC(=O)C1=C(c2ccccc2)N=C2SCC(=O)N2C1c1ccc(O)c(OC)c1 (stereo unspecified),16%,–
Cc1ccc(Cn2c(N3CCC(C(N)=O)CC3)nc3c2c(=O)n(C)c(=O)n3C)cc1,-30%,–
Cc1ccccc1N/N=C/c1ccc(N2CCOCC2)cc1,–,7.08 µM (active)
CC(C)CNC(=O)NC1=C(C#N)C(C)(C)Cc2ccccc21,16.7%,–
CCc1ccc(-c2nc(SCc3ncc(-c4ccccc4)o3)n[nH]2)cc1,-7.84%,–
